Several values for one entry are separate records, joined by “and”; a condition that tells them apart may be missing. Equal values may be shown once. Where a name gives a salt, the structure may show the parent alone. ± gives the standard deviation of the averaged measurements.
Test system: HCC1569
Experiment: cell number relative to DMSO (% of DMSO); higher = more cells (less growth inhibition / toxicity)
Details: concentration: 10 µM; 24 h
Procedure, shortened: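 Compounds were applied at 10 µM for 24 h at 37 °C, in triplicate, to HCC1569 and TDF cells. The cells were then fixed and stained for H1.0, and nuclei were counterstained with DAPI. Nuclear H1.0 intensity or cell number is reported relative to the plate control as a percent, taking the median of replicates. Smoothing for positional effects was applied to HCC1569 values only.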
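Also: TDF denotes transformed human dermal fibroblasts of mesenchymal origin.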

Row | SMILES | cell number
1 | O=C(O)c1ccccc1Nc1cccc(C(F)(F)F)c1 [Flufenamic acid] | 103
2 | CN(C)CCOC(C)(c1ccccc1)c1ccccn1.O=C(O)CCC(=O)O (stereo not given) [Doxylamine succinate] | 99.5
3 | Br.CCSC(=N)N [S-Ethylisothiourea hydrobromide] | 102
4 | NCC1OC(OC2C(CO)OC(OC3C(O)C(N)CC(N)C3OC3OC(CN)C(O)C(O)C3N)C2O)C(N)C(O)C1O (stereo not given) [Neomycin] | 99.58 ± 0.33
5 | CN(c1ncccc1CNc1nc(Nc2ccc3c(c2)CC(=O)N3)ncc1C(F)(F)F)S(C)(=O)=O | 54.6
6 | O=C(O)C1=CC(=C(c2ccc(O)c(C(=O)O)c2)c2ccc(O)c(C(=O)O)c2)C=CC1=O [Aurintricarboxylic acid] | 102
7 | CCCCCC=CCC=CC=CC=CC(SCC(N)C(=O)NCC(=O)O)C(O)CCCC(=O)O (stereo not given) [Leukotriene D4] | 106
8 | CC(=O)Oc1ccccc1C(=O)Nc1ncc([N+](=O)[O-])s1 [2-{[(5-nitro-1,3-thiazol-2-yl)amino]carbonyl}phenyl acetate] | 89.4
9 | C=CCn1c(=O)c2c(nc(-c3ccc(S(=O)(=O)O)cc3)n2C)n(C)c1=O [1-Allyl-3,7-dimethyl-8-p-sulfophenylxanthine] | 102
10 | c1ccc2c(-c3ccncc3)c[nH]c2c1 [Rho Kinase Inhibitor III, Rockout] | 105
11 | CS(=O)(=O)O.O=C1Nc2ccc(-c3cccnc3)cc2C1=Cc1ccc[nH]1 [JAK3 Inhibitor VI] | 73
12 | CNc1cc2c(Nc3cccc(Br)c3)ncnc2cn1 | 87.2
13 | COc1ccc2c(c1)c(CC(=O)O)c(C)n2C(=O)c1ccc(Cl)cc1 [Indomethacin] | 101 ± 1.8
14 | COc1ccccc1O [Guaiacol] | 103
15 | CN(C)c1ccc(C=C2C(=O)Nc3ccccc32)cc1 | 95.9 and 109 and 98.8
16 | Cc1cc(C(C)(C)C)c(O)c(C)c1CC1=NCCN1.Cl [Oxymetazoline hydrochloride] | 104
17 | O=C(O)Cc1c[nH]c2ccc(O)cc12 [5-Hydroxyindolacetic acid] | 104
18 | COc1cc2ncc(-c3ccccc3)nc2cc1OC | 100
19 | CCC1OC(=O)C(C)C(OC2CC(C)(OC)C(O)C(C)O2)C(C)C(OC2OC(C)CC(N(C)C)C2O)C(C)(O)CC(C)C(=NOCOCCOC)C(C)C(O)C1(C)O (stereo not given) [Roxithromycin] | 106
20 | Cc1ccccc1CNc1ncnc2c1ncn2C1OC(CO)C(O)C1O (stereo not given) [Metrifudil] | 97

Row | SMILES | cell number
21 | O=C1c2cccc(O)c2C(=O)c2c(O)cc(CO)cc21 [Aloe-emodine] | 95.7
22 | C=CCc1ccc(O)c(-c2ccc(O)c(CC=C)c2)c1 [Honokiol] | 100
23 | C#CC1(O)CCC2C3C(C)CC4=C(CCC(=O)C4)C3CCC21C (stereo not given) [Tibolone] | 100
24 | Cl.NC(=NCc1ccccc1)NC(=O)c1nc(Cl)c(N)nc1N [Benzamil hydrochloride] | 94.7
25 | CCN(Cc1ccccc1)C(=O)Cn1c(=O)n(C)c2cnc(-c3ccccc3)nc21 | 75.1
26 | O=C1NC(C(=O)O)CS1 (stereo not given) [Procysteine] | 101
27 | O=C(O)c1cn(C2CC2)c2cc(N3C[C@@H]4C[C@H]3CN4)c(F)cc2c1=O | 99.1
28 | O=C(NCCO)c1cc(C(=O)NCCO)cc(C(=O)NCCO)c1 | 102
29 | CCCCCCCCCCCCCCCC(O)C(N)CO (stereo not given) [Dihydrosphingosine] | 102
30 | C[N+]1(CCCCC[N+]2(C)CCCC2)CCCC1.O=C([O-])C(O)C(O)C(=O)O.O=C([O-])C(O)C(O)C(=O)O [Pentolinium di[L(+)-tartrate]] | 103
31 | CCCCCCCCCCCCCCCCOCC(CO)OC (stereo not given) [1-Hexadecyl-2-O-methyl-glycerol] | 103
32 | CC1C(=O)OC2CC34C5CC(C(C)(C)C)C36C(OC(=O)C6O)OC4(C(=O)O5)C21O (stereo not given) [Ginkgolide A] | 99.6 ± 1.2
33 | CCOC(=O)C1=C(C)NC(C)=C(C(=O)OC)C1c1cccc(Cl)c1Cl (stereo not given) [Felodipine] | 102 ± 2.2
34 | CC(=O)OC1CC2(C)C(CC(O)C3C4(C)CCC(O)C(C)C4CCC32C)C1=C(CCC=C(C)C)C(=O)[O-].[Na+] (stereo not given) [Fusidic acid sodium] | 105
35 | CN1C(CC(=O)c2ccccc2)CCCC1CC(O)c1ccccc1.Cl (stereo not drawn) [alpha-Lobeline hydrochloride] | 99.3
36 | Cc1cc(CS(=O)(=O)c2ccccc2)cc(OCc2ccc(CN3CCC[C@@H]3CO)cc2)c1 [PF-543 hydrochloride] | 95.8
37 | OCC1OC(n2cnc3c(Nc4ccccc4)ncnc32)C(O)C1O (stereo not given) [N6-Phenyladenosine] | 101
38 | OCCN1CCN(CCCN2c3ccccc3Sc3ccc(Cl)cc32)CC1 [Perphenazine] | 88
39 | C=CCc1ccc(O)c(-c2cc(CC=C)ccc2O)c1 [Magnolol] | 98
40 | CCc1c(CC(N)=O)c2cc(OCCCP(=O)(O)O)ccc2n1Cc1ccccc1 | 101
